Results published in PMC5540273 (PLoS ONE, 2017).

Key:
Conditions in all cases: concentration: 1 μM, replicates: in singlicate; n = 1
CAMK2D = tested on: CAMK2D
CAMK2G = tested on: CAMK2G
CAMK4 = tested on: CAMK4
CAMKK1 = tested on: CAMKK1
CAMKK2 = tested on: CAMKK2
CASK = tested on: CASK
CDC2L1 = tested on: T1, CDC2L1
T1 construct: gene CDK11B

CDC2L2 = tested on: CDC2L2
CDC2L5 = tested on: T2, CDC2L5
T2 construct: gene CDK13

CDK11 = tested on: T3, CDK11
T3 construct: gene CDK19

CDK2 = tested on: CDK2
CDK3 = tested on: CDK3
CDK4-cyclinD1 = tested on: CDK4-cyclinD1
CDK4-cyclinD3 = tested on: CDK4-cyclinD3
CDK4 = tested on: CDK4
CDK5 = tested on: CDK5
CDK7 = tested on: CDK7
CDK8 = tested on: CDK8
CDK9 = tested on: CDK9
CDKL1 = tested on: CDKL1
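Also: KINOMEscan kinase panel screen.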

## Nc1nc(-c2cccnc2)c(-c2ccnc3ccccc23)s1 [GW684083]
CAMK2D
  %Inh: 2%
CAMK2G
  %Inh: 27%
CAMK4
  %Inh: 0%
CAMKK1
  %Inh: 0%
CAMKK2
  %Inh: 19%
CASK
  %Inh: 14%
CDC2L1
  %Inh: 0%
CDC2L2
  %Inh: 12%
CDC2L5
  %Inh: 0%
CDK11
  %Inh: 8%
CDK2
  %Inh: 0%
CDK3
  %Inh: 11%
CDK4-cyclinD1
  %Inh: 16%
CDK4-cyclinD3
  %Inh: 0%
CDK4
  %Inh: 41%
CDK5
  %Inh: 0%
CDK7
  %Inh: 0%
CDK8
  %Inh: 46%
CDK9
  %Inh: 0%
CDKL1
  %Inh: 13%

## Nc1nccc2scc(-c3ccc4c(c3)CCN4C(=O)Cc3cc(F)ccc3F)c12 [GSK2587663]
CAMK2D
  %Inh: 9%
CAMK2G
  %Inh: 23%
CAMK4
  %Inh: 0%
CAMKK1
  %Inh: 5%
CAMKK2
  %Inh: 9%
CASK
  %Inh: 22%
CDC2L1
  %Inh: 0%
CDC2L2
  %Inh: 6%
CDC2L5
  %Inh: 0%
CDK11
  %Inh: 61%
CDK2
  %Inh: 0%
CDK3
  %Inh: 18%
CDK4-cyclinD1
  %Inh: 0%
CDK4-cyclinD3
  %Inh: 0%
CDK4
  %Inh: 0%
CDK5
  %Inh: 0%
CDK7
  %Inh: 0%
CDK8
  %Inh: 61%
CDK9
  %Inh: 0%
CDKL1
  %Inh: 23%

## Cc1ccc(NC(=O)c2cccc(C#N)c2)cc1-c1ccc(C(=O)Nc2ccncc2)cc1 [GSK1398463]
CAMK2D
  %Inh: 49%
CAMK2G
  %Inh: 26%
CAMK4
  %Inh: 0%
CAMKK1
  %Inh: 15%
CAMKK2
  %Inh: 2%
CASK
  %Inh: 7%
CDC2L1
  %Inh: 0%
CDC2L2
  %Inh: 14%
CDC2L5
  %Inh: 0%
CDK11
  %Inh: 5%
CDK2
  %Inh: 0%
CDK3
  %Inh: 7%
CDK4-cyclinD1
  %Inh: 0%
CDK4-cyclinD3
  %Inh: 9%
CDK4
  %Inh: 0%
CDK5
  %Inh: 0%
CDK7
  %Inh: 0%
CDK8
  %Inh: 0%
CDK9
  %Inh: 0%
CDKL1
  %Inh: 15%

## Cl.c1ccc(Cn2ccc3cc(Nc4ncnc5ccccc45)ccc32)cc1 [GW275568]
CAMK2D
  %Inh: 24%
CAMK2G
  %Inh: 27%
CAMK4
  %Inh: 0%
CAMKK1
  %Inh: 16%
CAMKK2
  %Inh: 29%
CASK
  %Inh: 17%
CDC2L1
  %Inh: 23%
CDC2L2
  %Inh: 28%
CDC2L5
  %Inh: 0%
CDK11
  %Inh: 19%
CDK2
  %Inh: 1%
CDK3
  %Inh: 16%
CDK4-cyclinD1
  %Inh: 0%
CDK4-cyclinD3
  %Inh: 16%
CDK4
  %Inh: 31%
CDK5
  %Inh: 0%
CDK7
  %Inh: 13%
CDK8
  %Inh: 5%
CDK9
  %Inh: 27%
CDKL1
  %Inh: 18%

## Cn1ccc2ncnc(Oc3ccc(NC(=O)Nc4cccnc4)c(Cl)c3)c21
CAMK2D
  %Inh: 19%
CAMK2G
  %Inh: 19%
CAMK4
  %Inh: 0%
CAMKK1
  %Inh: 20%
CAMKK2
  %Inh: 11%
CASK
  %Inh: 0%
CDC2L1
  %Inh: 9%
CDC2L2
  %Inh: 0%
CDC2L5
  %Inh: 10%
CDK11
  %Inh: 0%
CDK2
  %Inh: 0%
CDK3
  %Inh: 0%
CDK4-cyclinD1
  %Inh: 0%
CDK4-cyclinD3
  %Inh: 0%
CDK4
  %Inh: 0%
CDK5
  %Inh: 4%
CDK7
  %Inh: 7%
CDK8
  %Inh: 0%
CDK9
  %Inh: 2%
CDKL1
  %Inh: 8%

## Cn1cc(-c2ccc3c(c2)CCN3C(=O)Cc2cccc(C(F)(F)F)c2)c2c(N)ncnc21 [GSK2606414]
CAMK2D
  %Inh: 0%
CAMK2G
  %Inh: 5%
CAMK4
  %Inh: 0%
CAMKK1
  %Inh: 7%
CAMKK2
  %Inh: 0%
CASK
  %Inh: 75%
CDC2L1
  %Inh: 0%
CDC2L2
  %Inh: 0%
CDC2L5
  %Inh: 0%
CDK11
  %Inh: 37%
CDK2
  %Inh: 0%
CDK3
  %Inh: 0%
CDK4-cyclinD1
  %Inh: 0%
CDK4-cyclinD3
  %Inh: 0%
CDK4
  %Inh: 6%
CDK5
  %Inh: 0%
CDK7
  %Inh: 0%
CDK8
  %Inh: 34%
CDK9
  %Inh: 0%
CDKL1
  %Inh: 0%

## Oc1ccc2ncnc(Nc3ccc(OCc4ccccc4)cc3)c2c1 [GI262866]
CAMK2D
  %Inh: 1%
CAMK2G
  %Inh: 2%
CAMK4
  %Inh: 0%
CAMKK1
  %Inh: 0%
CAMKK2
  %Inh: 0%
CASK
  %Inh: 8%
CDC2L1
  %Inh: 0%
CDC2L2
  %Inh: 0%
CDC2L5
  %Inh: 0%
CDK11
  %Inh: 36%
CDK2
  %Inh: 0%
CDK3
  %Inh: 22%
CDK4-cyclinD1
  %Inh: 0%
CDK4-cyclinD3
  %Inh: 0%
CDK4
  %Inh: 16%
CDK5
  %Inh: 0%
CDK7
  %Inh: 0%
CDK8
  %Inh: 21%
CDK9
  %Inh: 0%
CDKL1
  %Inh: 0%

## N#Cc1ccc(Oc2ccc(Nc3ncnc4cc[nH]c34)cc2Cl)cc1
CAMK2D
  %Inh: 13%
CAMK2G
  %Inh: 10%
CAMK4
  %Inh: 3%
CAMKK1
  %Inh: 6%
CAMKK2
  %Inh: 11%
CASK
  %Inh: 0%
CDC2L1
  %Inh: 14%
CDC2L2
  %Inh: 10%
CDC2L5
  %Inh: 0%
CDK11
  %Inh: 3%
CDK2
  %Inh: 6%
CDK3
  %Inh: 2%
CDK4-cyclinD1
  %Inh: 11%
CDK4-cyclinD3
  %Inh: 6%
CDK4
  %Inh: 0%
CDK5
  %Inh: 0%
CDK7
  %Inh: 27%
CDK8
  %Inh: 13%
CDK9
  %Inh: 17%
CDKL1
  %Inh: 27%

## CC(C)N1CCC(n2cnc(-c3ccc(F)cc3)c2-c2ccnc(N)n2)CC1 [SB-223132]
CAMK2D
  %Inh: 1%
CAMK2G
  %Inh: 4%
CAMK4
  %Inh: 0%
CAMKK1
  %Inh: 21%
CAMKK2
  %Inh: 6%
CASK
  %Inh: 0%
CDC2L1
  %Inh: 5%
CDC2L2
  %Inh: 19%
CDC2L5
  %Inh: 0%
CDK11
  %Inh: 10%
CDK2
  %Inh: 0%
CDK3
  %Inh: 28%
CDK4-cyclinD1
  %Inh: 0%
CDK4-cyclinD3
  %Inh: 0%
CDK4
  %Inh: 10%
CDK5
  %Inh: 0%
CDK7
  %Inh: 0%
CDK8
  %Inh: 54%
CDK9
  %Inh: 0%
CDKL1
  %Inh: 57%

## CCc1nc(-c2cccc(N(C)S(=O)(=O)c3ccccc3)c2)c(-c2ccnc(Nc3ccc(N4CCN(C(C)=O)CC4)nc3)n2)s1 [GSK1645895]
CAMK2D
  %Inh: 24%
CAMK2G
  %Inh: 37%
CAMK4
  %Inh: 0%
CAMKK1
  %Inh: 30%
CAMKK2
  %Inh: 32%
CASK
  %Inh: 5%
CDC2L1
  %Inh: 11%
CDC2L2
  %Inh: 16%
CDC2L5
  %Inh: 0%
CDK11
  %Inh: 6%
CDK2
  %Inh: 0%
CDK3
  %Inh: 0%
CDK4-cyclinD1
  %Inh: 0%
CDK4-cyclinD3
  %Inh: 3%
CDK4
  %Inh: 0%
CDK5
  %Inh: 0%
CDK7
  %Inh: 0%
CDK8
  %Inh: 0%
CDK9
  %Inh: 15%
CDKL1
  %Inh: 1%

## CC(=O)Nc1n[nH]c2ncc(-c3ccccc3)cc12 [SB-548492]
CAMK2D
  %Inh: 0%
CAMK2G
  %Inh: 17%
CAMK4
  %Inh: 0%
CAMKK1
  %Inh: 0%
CAMKK2
  %Inh: 4%
CASK
  %Inh: 0%
CDC2L1
  %Inh: 0%
CDC2L2
  %Inh: 14%
CDC2L5
  %Inh: 21%
CDK11
  %Inh: 0%
CDK2
  %Inh: 8%
CDK3
  %Inh: 12%
CDK4-cyclinD1
  %Inh: 0%
CDK4-cyclinD3
  %Inh: 1%
CDK4
  %Inh: 25%
CDK5
  %Inh: 11%
CDK7
  %Inh: 17%
CDK8
  %Inh: 0%
CDK9
  %Inh: 0%
CDKL1
  %Inh: 30%

## CCC(CC)(CC)n1cnc2c(N)ncnc21 [SKF-97620]
CAMK2D
  %Inh: 0%
CAMK2G
  %Inh: 0%
CAMK4
  %Inh: 8%
CAMKK1
  %Inh: 0%
CAMKK2
  %Inh: 0%
CASK
  %Inh: 42%
CDC2L1
  %Inh: 0%
CDC2L2
  %Inh: 0%
CDC2L5
  %Inh: 20%
CDK11
  %Inh: 0%
CDK2
  %Inh: 0%
CDK3
  %Inh: 3%
CDK4-cyclinD1
  %Inh: 0%
CDK4-cyclinD3
  %Inh: 0%
CDK4
  %Inh: 28%
CDK5
  %Inh: 5%
CDK7
  %Inh: 22%
CDK8
  %Inh: 30%
CDK9
  %Inh: 0%
CDKL1
  %Inh: 13%

## COc1ccc(Nc2nccc(N3CCC(NC(=O)Nc4ccc5c(c4)OCO5)C3)n2)cc1 (stereo not drawn) [GSK1379745]
CAMK2D
  %Inh: 7%
CAMK2G
  %Inh: 20%
CAMK4
  %Inh: 0%
CAMKK1
  %Inh: 29%
CAMKK2
  %Inh: 9%
CASK
  %Inh: 5%
CDC2L1
  %Inh: 0%
CDC2L2
  %Inh: 0%
CDC2L5
  %Inh: 0%
CDK11
  %Inh: 46%
CDK2
  %Inh: 73%
CDK3
  %Inh: 2%
CDK4-cyclinD1
  %Inh: 42%
CDK4-cyclinD3
  %Inh: 0%
CDK4
  %Inh: 32%
CDK5
  %Inh: 2%
CDK7
  %Inh: 0%
CDK8
  %Inh: 46%
CDK9
  %Inh: 0%
CDKL1
  %Inh: 1%

## O=C(Nc1ccccc1)Nc1ccc(Oc2ccc3nccn3n2)cc1
CAMK2D
  %Inh: 0%
CAMK2G
  %Inh: 14%
CAMK4
  %Inh: 29%
CAMKK1
  %Inh: 0%
CAMKK2
  %Inh: 14%
CASK
  %Inh: 7%
CDC2L1
  %Inh: 0%
CDC2L2
  %Inh: 8%
CDC2L5
  %Inh: 0%
CDK11
  %Inh: 0%
CDK2
  %Inh: 0%
CDK3
  %Inh: 1%
CDK4-cyclinD1
  %Inh: 0%
CDK4-cyclinD3
  %Inh: 0%
CDK4
  %Inh: 0%
CDK5
  %Inh: 0%
CDK7
  %Inh: 0%
CDK8
  %Inh: 23%
CDK9
  %Inh: 0%
CDKL1
  %Inh: 36%

## Fc1cccc(COc2ccc(Nc3ncnc4cc[nH]c34)cc2Cl)c1
CAMK2D
  %Inh: 9%
CAMK2G
  %Inh: 11%
CAMK4
  %Inh: 0%
CAMKK1
  %Inh: 11%
CAMKK2
  %Inh: 0%
CASK
  %Inh: 0%
CDC2L1
  %Inh: 17%
CDC2L2
  %Inh: 11%
CDC2L5
  %Inh: 0%
CDK11
  %Inh: 26%
CDK2
  %Inh: 11%
CDK3
  %Inh: 6%
CDK4-cyclinD1
  %Inh: 6%
CDK4-cyclinD3
  %Inh: 10%
CDK4
  %Inh: 0%
CDK5
  %Inh: 21%
CDK7
  %Inh: 17%
CDK8
  %Inh: 8%
CDK9
  %Inh: 11%
CDKL1
  %Inh: 2%
